Data published in PubChem BioAssay AID2685 (National Center for Advancing Translational Sciences (NCATS), 2010).
Hit rate of the full screen: of about 320,000 compounds, about 2,100 (0.66%) were called active. Not shown: some 53% with an inconclusive outcome. The call rests on the fitted dose curve; in most records, active means well fitted inhibition curve with a large enough effect in the signal ratio, with a control signal flat (not every such curve was filed as active); inconclusive means small, poorly fitted or top-dose-only effect, or effect the other way, or a change in a side signal; inactive means flat fitted curve, though single readings scatter; the % refers to the signal ratio. Only a selection was taken, and actives are over-represented in it overall. Where a SMILES comes first, the peptide text is derived from it. [ ]: non-standard residue; d: D form. The star is where a group is joined. ξ: configuration not given here. ξF = NC(Cc1ccccc1)C(=O)O; Cbz = O=C(OCc1ccccc1)*

Experiment: qHTS Assay for Lipid Storage Modulators in Drosophila S3 Cells;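 on cell number change: cells counted by Cell Tracker Red CMTPX staining in the red channel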
Conditions: BODIPY lipid droplet fluorescence, 18-24 h, cells fed with added oleic acid; cell number change: measured here: cell count max response; series mostly up to 46.1 µM
In short: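 Laser-scanning cytometry quantifies lipid droplet accumulation (500–530 nm total intensity; droplet/cell object ratio) in oleic acid-fed (400 uM added) Drosophila S3 cells treated with a concentration series. 20 uM Triacsin C defined 100% inhibition.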
Potency means the concentration at half of the fitted maximal effect.

Row | Compound | Potency | cell number change
1 | Cc1ccc(NC(=O)CCc2c(C)[nH]c(=O)c(C#N)c2C)cc1 | inactive | 16.2%
2 | Cc1cc2oc(=O)sc2cc1NS(=O)(=O)c1ccccc1 | 7.31 µM (active) | 5.22%
3 | Cc1c(C(=O)NCc2ccc3c(c2)OCO3)oc2ccc(S(=O)(=O)N3CCCC3)cc12 | inactive | -21.4%
4 | Cn1c2ccccc2c2nnc(SCC(=O)NC3CC3)nc21 | inactive | -0.952%
5 | O=C(Nc1nncs1)c1cccc(S(=O)(=O)N2CCOCC2)c1 | 23.1 µM (active) | -2.32%
6 | CCC1CN(C(=O)N2CCC(C(=O)NCc3ccc(OC)cc3OC)CC2)c2ccccc2O1 (stereo not given) | inactive | 4.13%
7 | CC(=O)c1cccc(NC(=O)c2ccc(C(=O)Nc3cccc(C(C)=O)c3)nc2)c1 | inactive | 0.877%
8 | CCOC(=O)C1=C(C)N=c2s/c(=C/c3ccc(OCC(=O)O)cc3)c(=O)n2C1c1ccc(OC)cc1OC (stereo not given) | 11.6 µM (active) | -12.6%
9 | COc1ccc(-c2n[nH]c(=S)n2N)c(OC)c1 | inactive | -28.8%
10 | CCOc1ccccc1NC(=O)C1CCCN(S(=O)(=O)c2ccc(-n3cnnn3)cc2)C1 (stereo not given) | inactive | 20.5%
11 | O=C(Nc1ccccc1F)C1COc2ccccc2O1 (stereo not given) | inactive | –
12 | Cc1ccc(C(NC(=O)C2CCCCC2)c2c(O)ccc3ccccc23)cc1 (stereo not given) | 13 µM (active) | -26.6%
13 | CCc1ccccc1Nc1nn2c(=O)c3ccc(C(=O)NCc4cccs4)cc3nc2s1 | inactive | -9.06%
14 | COc1ccc(NC(=O)COC(=O)C2CCC2)cc1Cl | inactive | 12.2%
15 | CCN(CC)CCNC(=O)c1ccccc1C(=O)c1ncc[nH]1 | inactive | -16.6%
16 | COc1cc2c(cc1OC)CN(C(=S)Nc1ccc(C)cc1C)CC2 | inactive | -5.84%
17 | COc1cccc(OCc2cc(C(=O)N3CCN(C(C)=O)CC3)no2)c1 | inactive | 19%
18 | CCOC(=O)C1=C(CS(=O)(=O)c2ccccc2)NC(=O)NC1c1cccc(OC)c1 (stereo not given) | inactive | 15.2%
19 | COc1cc([N+](=O)[O-])ccc1NC(=O)CC1SC(=Nc2ccc(F)cc2)N(CCC2=CCCCC2)C1=O (stereo not given) | 23.1 µM (active) | -22.5%
20 | O=C(CCNC(=O)Cn1ccc2ccccc2c1=O)NCc1ccccn1 | inactive | 1.28%
21 | CCOC(=O)C1=C(COC(=O)c2cc(OC)c(OC)c(OC)c2)NC(=O)NC1C (stereo not given) | inactive | -11.6%
22 | COc1ccc(N2CCN(c3nc4ccccn4c(=O)c3C=O)CC2)cc1 | 4.61 µM (active) | 25.2%
23 | COc1ccc(C(CCN(Cc2ccc(OC)c(OC)c2)C(C)=O)C(C)C)cc1 (stereo not given) | 0.82 µM (active) | -13.5%
24 | CSc1ccc(/C=C/C(=O)c2ccc(NC(C)=O)cc2)cc1 | inactive | –

Row | Compound | Potency | cell number change
25 | CCN1C(=O)[C@@H]2[C@@H](c3ccc(-c4ccc5c(c4)OCO5)c(OC)c3)N3CCCC[C@@]3(C(=O)OC)[C@@H]2C1=O | inactive | –
26 | C(=NC12CN3CN(CN(C3)C1)C2)c1ccc2c(c1)OCO2 | 25.9 µM (active) | -2.59%
27 | COC(=O)c1ccc(OC(=O)CCN2C(=O)C3C4c5ccccc5C(c5ccccc54)C3C2=O)cc1 (stereo not given) | inactive | -1.2%
28 | COc1ccccc1NC(=O)N1CCCC1 | inactive | 1.33%
29 | COC(=O)NNC(=O)c1ccccc1C | 25.9 µM (active) | -4.05%
30 | COC(=O)c1cccc(NC(=S)N2CCN(c3ccccc3F)CC2)c1 | inactive | 12.8%
31 | CN(Cc1ccccc1)C(=O)COC(=O)c1ccccc1Nc1ccccc1 | inactive | -9.93%
32 | Cc1ccc(SCc2nc3ccccc3n2CC(=O)Nc2ccc(Cl)cc2)cc1 | 11.6 µM (active) | -17.3%
33 | Cc1cc(C)c(S(=O)(=O)N2CCOC2CNC(=O)C(=O)NCCCN2CCOCC2)c(C)c1 (stereo not given) | inactive | 8.11%
34 | O=C(NCCS(=O)(=O)N1CCN(c2ccc(F)cc2)CC1)C1CC(=O)N(c2ccccc2)C1 (stereo not given) | inactive | 4.61%
35 | COc1ccccc1CN1CCCC(C(=O)N2CCCCC2)C1 (stereo not given) | inactive | -12.4%
36 | Cc1nnc(-c2cccc(C(F)(F)F)c2)nc1N1CCOCC1 | inactive | –
37 | COc1ccc(OC)c(CNC(=O)C(C)n2nc(C)c3c(C)n(-c4ccccc4)nc3c2=O)c1 (stereo not given) | inactive | -28%
38 | CC(C(=O)NC1=NCCS1)N1C(=O)c2ccccc2C1=O (stereo not given) | inactive | -6.04%
39 | COCCNCC1C(Oc2ccc(Cl)cc2)C(=O)N1c1ccccc1C (stereo not given) | inactive | 19.6%
40 | O=C(O)COCc1nc2ccccc2[nH]1 | inactive | 0.419%
41 | COc1ccc(NC(=O)c2cccc(NC(=O)c3ccccc3)c2)c(OC)c1 | inactive | -2.85%
42 | CC1(C)CC(NC(=O)c2cc(S(=O)(=O)N3CCOCC3)c(Cl)cc2Cl)CC(C)(C)N1 | inactive | -3.63%
43 | Cc1c(NC(=O)/C=C/c2ccc(S(=O)(=O)N3CCOCC3)cc2)c(=O)n(-c2ccccc2)n1C | inactive | 8.27%
44 | CCS(=O)(=O)CCSc1nc(C)cc(C)c1C#N | inactive | 5.68%
45 | CCCCCCCCOC(=O)CCn1[nH]c(=O)c2ccccc2c1=O | inactive | -16.3%
46 | COc1ccc(OC)c(NC(=O)CN2C(=O)C(=O)N(Cc3ccccc3)C2=O)c1 | 2.31 µM (active) | -12.4%
47 | O=C(Cn1cnc2c(cnn2-c2ccccc2)c1=O)Nc1cc(S(=O)(=O)N2CCOCC2)ccc1Cl | 25.9 µM (active) | -7.78%
48 | COc1cc(/C=C2\CC/C(=C\c3ccc(OCCO)c(OC)c3)C2=O)ccc1OCCO | 16.4 µM (active) | 11.6%

Row | Compound | Potency | cell number change
49 | Cc1cc(C)cc(NC(=O)CN2CCN(c3ncccn3)CC2)c1 | inactive | 8.39%
50 | Nc1[nH]ncc1C(=O)Nc1cccc(C(F)(F)F)c1 | inactive | -8.81%
51 | CCOc1ccccc1CN1CCNC(=O)C1CC(=O)NCCCn1cccn1 (stereo not given) | inactive | -11.6%
52 | Cn1cc([N+](=O)[O-])c(C(=O)Nc2ccc(Br)cn2)n1 | inactive | –
53 | COCCN(C(=O)CSc1nc2ccc(C)cc2[nH]1)c1c(N)n(Cc2ccccc2)c(=O)[nH]c1=O | inactive | -11.3%
54 | O=C(c1ccco1)N1N=C(c2ccc3nccnc3c2)CC1c1ccccc1 (stereo not given) | inactive | 13.8%
55 | CCN(CC)CCCNC(=O)c1[nH]c(C)c(C(=O)NC2CCCCC2)c1C | 25.9 µM (active) | -5.4%
56 | COC(=O)c1ccc(S(=O)(=O)N2CCCN(Cc3cccc(Br)c3F)CC2)n1C | inactive | –
57 | CCOC(=O)CNC(=O)C(Cc1ccccc1)NC(=O)OCc1ccccc1 (stereo not given) (Cbz-[ξF]-Gly-OEt) | inactive | –
58 | COc1ccc(NC2CCCN(C(=O)c3ccncc3)C2)cc1 (stereo not given) | inactive | -9.17%
59 | Clc1ccc(-c2nnc(CNC3CC3)o2)cc1 | inactive | 6.34%
60 | COc1ccccc1NS(=O)(=O)c1ccc2[nH]c(=O)[nH]c2c1 | inactive | -22.3%
61 | COc1ccc(-c2cc(=O)oc3c(C)c(OCC(=O)N(C)C)ccc23)cc1 | inactive | –
62 | COc1ccc(Cc2noc(CN3CCCN(Cc4ccc(F)cc4)CC3)n2)cc1OC | inactive | -12.5%
63 | O=[N+]([O-])c1cccc(-c2nnc3n2CCCCC3)c1 | inactive | 8.75%
64 | CCCOc1ccc(/C=C/c2[nH]c(=O)[nH]c(=O)c2[N+](=O)[O-])cc1OCC | inactive | -5.22%
65 | O=C(Nc1ccccc1)NC1CCN(Cc2c(F)cccc2Cl)CC1 | inactive | 4.31%
66 | Cc1cc(Oc2nnnn2-c2ccccc2)ccc1Cl | inactive | –
67 | COc1cccc(C(=O)NCCS(=O)(=O)NCCc2ccc(OC)c(OC)c2)c1 | inactive | –
68 | COc1ccc(/C=N/NC(=O)CCn2nc(C)cc2C)cc1 | inactive | 9.01%
69 | COC(=O)c1ccc2nc(NC(=O)C(C)(C)C)sc2c1 | inactive | -18.4%
70 | O=C(CCC(=O)N1CCCC1)Nc1nnc(C(F)(F)F)s1 | inactive | 11.1%
71 | COc1ccc(C(C(=O)NC2CCCC2)N(C(=O)c2ccco2)c2ccc3c(c2)OCO3)cc1OC (stereo not given) | inactive | –
72 | Cc1occc1C(=O)N1CCN(c2ccc(Cl)c(Cl)c2)CC1 | inactive | –

Row | Compound | Potency | cell number change
73 | CC(Sc1cccc(C(F)(F)F)c1)C(=O)NC(N)=O (stereo not given) | inactive | 10.6%
74 | O=C(COC(=O)/C=C/c1cccs1)Nc1ccccc1Cl | inactive | 11.7%
75 | O=C(CSc1nnc2c(Cl)cc(C(F)(F)F)cn12)Nc1ccc2c(c1)OCO2 | inactive | -8.45%
76 | CC(=O)CCc1oc2ccc(C)cc2c1-c1ccccc1 | inactive | 1.81%
77 | CCC(=O)Oc1ccc2oc(=O)cc(C)c2c1 | inactive | -1.41%
78 | CCC(C(=O)Nc1ccc2c(c1)OCCO2)n1c(=O)[nH]c2ccccc2c1=O (stereo not given) | inactive | -11.6%
79 | COc1ccc(NC(=O)CCNC(=O)c2ccc([N+](=O)[O-])cc2)cc1S(=O)(=O)N1CCOCC1 | inactive | -1.49%
80 | Cc1ccc2sc(NC(=O)CN3C(=O)c4ccccc4C3=O)nc2c1C | inactive | -0.832%
81 | Cc1cccc(C(=O)OC2CCOC2=O)c1O (stereo not given) | 0.731 µM (active) | 4.5%
82 | O=C(NCCCN1CCOCC1)c1ccc2c(c1)N(Cc1ccccc1)C(=O)c1ccccc1S2=O (stereo not given) | inactive | -4.72%
83 | O=C(Cc1c(Sc2ccccc2)c2ccccc2n1Cc1ccccc1)NCCO | 13 µM (active) | –
84 | O=C1c2cccc3cccc(c23)C(=O)N1CC1CCN(S(=O)(=O)c2ccc(F)cc2)CC1 | inactive | 1.3%
85 | O=C(CSc1ncnc2sccc12)Nc1ccc(S(=O)(=O)N2CCOCC2)cc1 | 14.6 µM (active) | 4.37%
86 | O=C(CN1C(=O)NC2(CCCC2)C1=O)N1CCN(Cc2ccccc2)CC1 | inactive | 0.232%
87 | Cn1ncc2c(Nc3cccc([N+](=O)[O-])c3)ncnc21 | inactive | -17%
88 | Cc1ccc(S(=O)(=O)N2CCCCC2)cc1C(=O)N1CCN(c2ccccn2)CC1 | inactive | –
89 | COCCCN(C(=O)c1ccccc1)c1nc(-c2ccc(OC)cc2)cs1 | 9.2 µM (active) | 5.82%
90 | O=C(CN1C(=O)S/C(=C\c2ccccc2F)C1=O)NC1C=CS(=O)(=O)C1 (stereo not given) | inactive | -3.44%
91 | CCOC(=O)C1(Cc2cccc(Cl)c2)CCCN(C(=O)c2cc(CC)on2)C1 (stereo not given) | 2.31 µM (active) | -22.9%
92 | CCOc1ccccc1N(CC(=O)NCC1CCCO1)C(=O)CCC(=O)Nc1cc(C)on1 (stereo not given) | inactive | 6.09%
93 | CCCN(CCC(=O)Nc1ccccc1F)CC1CC1 | inactive | 22.5%
94 | Cc1ccc(NC(=O)CNC(=O)c2ccc(Br)o2)nc1 | inactive | –
95 | COc1ccc(OCC(=O)NNC(=O)Cn2c(=O)cnc3ccccc32)cc1 | inactive | 2.51%
